D2 ag-1 = agonists of human D2 dopamine receptor (beta-arrestin). P14416. DiscoveRx PathHunter D2 beta-arrestin, luminescence, 90 min; 100% = 57 uM dopamine signal. activation, % (no concentration beside the values). actives 0.084% (n = 360,000). AID 624465; in the data active means activation above about 40%; inconclusive means between about 15% and that limit
Target sequence (P14416 whole entry, looked up): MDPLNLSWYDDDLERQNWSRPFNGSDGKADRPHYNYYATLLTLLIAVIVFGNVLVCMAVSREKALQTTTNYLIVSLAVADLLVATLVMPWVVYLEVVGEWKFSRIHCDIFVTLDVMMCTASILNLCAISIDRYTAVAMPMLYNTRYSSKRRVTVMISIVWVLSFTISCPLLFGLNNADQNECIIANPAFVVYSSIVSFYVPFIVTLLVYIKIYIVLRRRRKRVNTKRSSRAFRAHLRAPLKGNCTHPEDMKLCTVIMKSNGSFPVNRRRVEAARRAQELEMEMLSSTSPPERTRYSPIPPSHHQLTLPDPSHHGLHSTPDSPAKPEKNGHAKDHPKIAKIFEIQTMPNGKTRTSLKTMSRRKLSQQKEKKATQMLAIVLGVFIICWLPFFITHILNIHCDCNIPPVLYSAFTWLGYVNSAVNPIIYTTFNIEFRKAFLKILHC
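DiscoveRx PathHunter D2 beta-arrestin cells (2,100/well) attached overnight, then compound-stimulated 90 min at 37 C in HBSS/10 mM HEPES/0.1% Tween-20 buffer; beta-galactosidase complementation read by luminescence after 1 h at ambient temperature. Dopamine 57 uM final (EC100) as control.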
D2 ag-2 = D2 dopamine receptor (human) agonism. activation, % at 2 µM. P14416. HEK293 T-REx D2 cells, calcium flux agonist mode. actives 0.53% (n = 340,000);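 active means activation over 3 SD above normal in the single-dose calcium agonist read, cut at about 30% in these data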
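Agonism scored from kinetic calcium signal (1 read/sec, 180 s) following compound pin transfer, after a 10 s baseline. Cells: HEK293 Trex line expressing inducible D2 receptor coupled to calcium, dye-loaded after overnight culture at 30 C.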
D2 PAM-1 = positive allosteric modulators of human D2 dopamine receptor; AID 624464; P14416; potentiation, % (concentration not given with the values); DiscoveRx D2 beta-arrestin cells, luminescence, 90 min; 100% = 57 uM dopamine signal; actives 0.23% (n = 360,000); in the data active means potentiation above about 50%; inconclusive means mostly about 30% to 49%
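PathHunter beta-arrestin assay in DiscoveRx D2 cells. Compounds were added with an EC20 of dopamine (50 nM final) for 90 min at 37 deg C. Luminescence was read 1 h after detection reagent, with 57 uM dopamine as the EC100 control.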
D2 PAM-2 = D2 dopamine receptor (human) potentiation | HEK293 T-REx D2, calcium flux, EC20 dopamine potentiation | AID 485347 | actives 0.34% (n = 340,000) | potentiation, % at 10 µM;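 active means potentiation over 3 SD above the plate norm, cut at about 30% in these data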
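Primary screen. Calcium kinetics in induced HEK293 T-REx D2 cells: compound pre-addition 180 s, EC20 dopamine, 180 s more.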
D2 antagonist = D2 dopamine receptor (human) antagonism; actives 2% (n = 340,000); HEK293 TREx D2 cells, calcium flux, dopamine EC80; AID 485344; P14416; inhibition, % at 10 µM; in the data active means inhibition above about 30%; inactive means below that, where a call was filed
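HEK293 T-REx D2 cells, tet-induced, calcium dye no-wash. Cpd pintool add, 180 s kinetic, then EC80 DA, 180 s kinetic. Ca flux read.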
Of the large screens only hits and unclear results are named; the others gave an inactive call; ! = a repeat was not active. Only some compounds are listed: those with a hit (about 2.4% of all), similar ones and a draw of the others.

Cc1ccccc1Cc1c(C)nc2nc(SCC(=O)NCCCN3CCCCC3)nn2c1C	D2 antagonist 75
COc1ccc(-c2cn3cccnc3n2)cc1NC(=O)c1cc(C)cc(C)c1	none (no result: D2 ag-1, D2 PAM-1, D2 antagonist)
O=C(CCCCCN1C(=O)c2ccccc2C1=O)Nc1ccccc1F	none
Cn1c(=O)n(CCc2ccccc2)c(=O)c2c1nc1n2CCN1c1ccc(Cl)cc1	none (no result: D2 ag-1, D2 PAM-1, D2 PAM-2, D2 antagonist)
CCc1cc2c(SCC(=O)c3cccs3)ncnc2s1	D2 antagonist 34
NC1=NC(c2cccc(Cl)c2)n2c(nc3ccccc32)N1 (centres undefined)	none (no result: D2 ag-1, D2 ag-2, D2 PAM-1, D2 antagonist)
Cc1noc(C(=O)Nc2ccc3c(c2)OCO3)c1Cl	D2 antagonist 54
Cc1ccc(S(=O)(=O)N2CCC(C(=O)NCCc3ccccn3)CC2)cc1	D2 antagonist 42.6
Cc1ccc(CSCC(=O)Nc2ccccc2C(=O)O)cc1	D2 PAM-1 52.1
COc1ccc(S(=O)(=O)N2CCC3(CC2)CC(=O)c2ccccc2O3)cc1OC	D2 antagonist 45
COc1ccc(NC(=O)c2cc(S(=O)(=O)NCCC3=CCCCC3)ccc2F)cc1	none (no result: D2 ag-1, D2 PAM-1, D2 antagonist)
Cc1ccccc1C(=O)Nc1ccnn1C1CCN(CCCc2ccccc2)CC1	D2 ag-1 inconclusive
CCOc1ccc(C(C)NC(=S)NC2CCCCC2)cc1 (centres undefined)	none (no result: D2 ag-2, D2 PAM-2, D2 antagonist)
Cc1cccc(NC(=O)CN2C(=O)CCn3nc(-c4cccn4C)cc32)c1C	none (no result: D2 ag-1, D2 PAM-1, D2 antagonist)
C=CC[N+](C)(C)CCCNC(=O)/C=N/O	D2 antagonist 62
COc1ccc(OC)c(NC(=O)CCN2CCN(Cc3ccccc3)CC2)c1	D2 ag-2 36
COc1cc(/C=C/c2nc3cc(Cl)ccc3c(=O)n2-c2ccc(C)cc2C)cc(OC)c1OC	none (no result: D2 ag-1, D2 ag-2, D2 PAM-1, D2 antagonist)
O=S(=O)(c1ccc(F)cc1)N1CCN(CC(O)COCc2cccs2)CC1 (centres undefined)	none
COC(=O)C1=CN(Cc2ccc(C)cc2)C=C(C(=O)OC)C1c1cc(OC)c(OC)c(OC)c1	none
COc1ccc(C(=O)Nc2ccc(NC(=O)c3ccccc3)cc2)cc1S(=O)(=O)N1CCOCC1	none
O=C(Nc1ccccc1N1CCN(c2ccccc2)CC1)C12CC3CC(CC(C3)C1)C2	D2 PAM-2 32
CCCNC(=O)C1CCC(Cn2c(=O)c3sccc3n(CC(=O)NCc3cccc(OC)c3OC)c2=O)CC1 (centres undefined)	none (no result: D2 ag-1, D2 ag-2, D2 PAM-1, D2 antagonist)
Cc1c(Cl)c(C(F)(F)F)nn1CC(=O)NCc1ccco1	D2 antagonist 39.9 (no result: D2 PAM-2)
Cc1ccc(-c2cc(C(=O)O)c3cc(Br)ccc3n2)s1	D2 antagonist 31.0!
O=C(COC(=O)C1CC(O)CN1S(=O)(=O)c1ccc(Cl)cc1)c1ccccc1 (centres undefined)	none
CCS(=O)(=O)N1CCc2cc(C(=O)Nc3ccc(OC)c(Cl)c3)ccc21	none (no result: D2 ag-1, D2 PAM-1, D2 antagonist)
CC1CCN(CCCCOc2ccccc2[N+](=O)[O-])CC1	D2 antagonist 80
Cc1cc(NC(=O)c2cc(-c3ccccc3Cl)nc3ccccc23)no1	D2 PAM-2 32
CC(C)N(c1ccccc1)c1ccc(NC(=S)NCCN(C)C)cc1	D2 antagonist 82.5
OCCN1CCN(c2nc(NCc3ccco3)c3ccccc3n2)CC1	none
Cc1oc(-c2cccs2)nc1CN1CCC(c2ccccc2)CC1	D2 antagonist 83.3
CC(C)(C)C(=O)NC(=S)NNC(=O)c1ccc(Cl)cc1Cl	D2 ag-2 115.7, D2 antagonist 91.2
N/C(=N\N=C/c1ccc(Br)cc1)N/N=C\c1ccc(Br)cc1	none
CNCc1c(OCc2ccccc2F)ccc2ccccc12	D2 antagonist 77.8
Cc1ccc(S(=O)(=O)Nc2cccc(C(=O)NCC(c3ccccc3)N(C)C)c2)cc1F (centres undefined)	D2 antagonist 79
CCN1CCc2c(sc(N)c2C(N)=O)C1	D2 antagonist 38
CCCCn1c(N)nc2ccccc21	D2 antagonist 31
CCC(C)NC(=O)Cn1c(=O)n(-c2ccc(OC)c(OC)c2)c(=O)c2ccccc21 (centres undefined)	none (no result: D2 ag-1, D2 PAM-1, D2 antagonist)
O=C(Cc1ccc(NC(=O)N2CCCCc3ccccc32)cc1)NCc1ccccc1Br	none (no result: D2 ag-1, D2 PAM-1, D2 antagonist)
O=C(c1ccco1)N1CCN(Cc2nnc(-c3ccccc3F)o2)CC1	D2 PAM-2 34.5
C/C(=N\O)c1c(O)cc(-c2ccccc2)n(-c2ccccc2)c1=O	D2 ag-2 31
O=C(CC1SC(N2CCOCC2)=NC1=O)Nc1ccc(Cl)cc1 (centres undefined)	D2 antagonist 58
N#CCc1c(C#N)c(N)nc(N2CCN(Cc3ccc4c(c3)OCO4)CC2)c1C#N	none
O=C(O)c1cccc(-n2c(-c3cnccn3)n[nH]c2=S)c1	D2 antagonist 30
Cc1ccnc(NC(=O)CC(NC(=O)c2ccccc2Cl)c2ccccc2)c1 (centres undefined)	none
CCc1cc(=O)oc2cc(C)cc(OCC(=O)NC(Cc3c[nH]c4ccc(O)cc34)C(=O)O)c12 (centres undefined)	D2 antagonist 48
C=CCn1c(SCc2cc(=O)n3cc(C)ccc3n2)nnc1-c1ccc(F)cc1	none
Cc1[nH]c2ccccc2c1C(=O)CN1CCN(C2CCCCC2)CC1	D2 antagonist 58 (no result: D2 ag-1, D2 PAM-1)
Cc1cccc(-c2nc(CS(=O)CC(=O)NCc3cccs3)c(C)o2)c1 (centres undefined)	D2 antagonist 39.1
Cc1cc(C)cc(C(=O)Nc2ccc3[nH]c(=O)[nH]c3c2)c1	D2 antagonist 30
C[C@@H]1NC(=O)[C@H](CCCN=C(N)N)NC(=O)c2cc([N+](=O)[O-])cc(I)c2OCC[C@@H](C(N)=O)NC1=O	D2 antagonist 32 (no result: D2 ag-1, D2 PAM-1)
Cc1ccc(C(=O)Sc2cccccc2=O)cc1	D2 antagonist 37.1
Cn1c(=NC(=O)c2ccc(S(=O)(=O)N3CCCc4ccccc43)cc2)sc2cc(S(C)(=O)=O)ccc21	none
C=CCn1c(=O)[nH]c2cc(C(=O)N3CC=C(c4ccccc4)CC3)ccc2c1=O	D2 antagonist 36.0
CCOc1ccccc1OCCCNCc1ccco1	D2 antagonist 31
Cc1cc(=O)oc2cc(OCC(=O)N3CCCC3)ccc12	none (no result: D2 ag-2, D2 PAM-2, D2 antagonist)
Cc1[nH]n2c(=O)c3c(nc2c1-c1ccccc1)CCCC3	none
Cc1ccsc1CN(C(=O)c1oc2cc(Br)ccc2c1C)C1CCS(=O)(=O)C1 (centres undefined)	none (no result: D2 ag-1, D2 PAM-1, D2 antagonist)
CCC(C(=O)NCCc1ccc(Cl)cc1)n1ccc2cc(S(=O)(=O)N3CCCCC3)ccc21 (centres undefined)	none (no result: D2 ag-1, D2 PAM-1, D2 antagonist)
CC(=O)Nc1ccccc1C(=O)N1CC(C)OC(C)C1 (centres undefined)	D2 PAM-2 40
O=C(N/C=C/n1cnc2cc(C(F)(F)F)ccc21)c1ccc(F)cc1	none (no result: D2 ag-2, D2 PAM-2, D2 antagonist)

Screens from PubChem BioAssay.
